PubChem BioAssay (EPA / NIEHS)
Records with an inconclusive call do not appear. Activity calls are given as the source filed them. Rule for the calls, unless noted: active = hit-call score of the fitted dose curve at least 0.9, where 1 is the maximum; inactive = score below 0.9.

What was measured:
[1] = read-out: Interleukin-1 alpha (IL1a), IL1A (gene 3552); assay: BSK_LPS_IL1a: BioMAP Diversity Plus: LPS Assay for Interleukin-1 alpha (IL1a) Biomarker Activity (AID 2283080); conditions: primary human HUVEC with PBMC; actives raise or lower the signal
Summary of the method: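 ELISA read-out of IL-1 alpha from a human primary vascular co-culture (endothelium plus PBMC) under LPS, sampled 24 hours post-dosing. Activity was fitted in both directions relative to DMSO controls.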

[2] = read-out: Monocyte Chemoattractant Protein-1 (MCP1), CCL2 (gene 6347); assay: BSK_LPS_MCP1: BioMAP Diversity Plus: LPS Assay for Monocyte Chemoattractant Protein-1 (MCP1) Biomarker Activity (AID 2283081); conditions: primary human HUVEC with PBMC; actives raise or lower the signal;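 for AC50: secreted MCP-1 protein quantified by ELISA in culture supernatant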
Summary of the method: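 Human endothelial–PBMC co-cultures were dosed with chemical, then LPS-driven MCP-1 levels were quantified by ELISA at 24 h. Activity in either direction was fitted versus DMSO negative control.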

[3] = BSK_LPS_PGE2: BioMAP Diversity Plus: LPS Assay for Prostaglandin E2 (PGE2) Biomarker Activity (AID 2283082); conditions: primary human HUVEC with PBMC; actives raise or lower the signal;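 for AC50: secreted prostaglandin E2 measured by ELISA in LPS-stimulated co-culture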
Summary of the method: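 HUVEC plus PBMC co-culture stimulated with LPS; secreted PGE2 quantified by ELISA 24 h after chemical dosing. Activity fitted bidirectionally against DMSO as negative control and baseline; parallel SRB total-protein staining served as cytotoxicity check.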

[4] = read-out: Macrophage colony-stimulating factor (MCSF), CSF1 (gene 1435); assay: BSK_LPS_MCSF: BioMAP Diversity Plus: LPS Assay for Macrophage colony-stimulating factor (MCSF) Biomarker Activity (AID 2283083); conditions: primary human HUVEC with PBMC; actives raise or lower the signal
Summary of the method: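 ELISA readout of M-CSF after 24 h compound exposure in a human endothelial/PBMC co-culture. Activity, in either direction, is fitted relative to DMSO vehicle.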

[5] = read-out: Tissue Factor, F3 (gene 2152); assay: BSK_LPS_TissueFactor: BioMAP Diversity Plus: LPS Assay for Tissue Factor Biomarker Activity (AID 2283084); conditions: primary human HUVEC with PBMC; actives raise or lower the signal
Summary of the method: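 ELISA signal for cell-surface Tissue Factor (CD142) was read 24 h after compound dosing of an LPS-stimulated human endothelial–PBMC primary co-culture. Gain or loss of signal was scored relative to DMSO.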

[6] = read-out: Tumor necrosis factor (Homo sapiens) (UniProt P01375); assay: BSK_LPS_TNFa: BioMAP Diversity Plus: LPS Assay for Tumour Necrosis Factor alpha (TNFa) Biomarker Activity (AID 2283085); conditions: primary human HUVEC with PBMC; actives raise or lower the signal
Summary of the method: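 Human umbilical vein endothelial cells co-cultured with PBMC were exposed to test chemical and TNFa measured by ELISA 24 h after dosing. Bidirectional curve fitting was done relative to DMSO as negative control and baseline.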

[7] = read-out: Vascular cell adhesion molecule 1 (VCAM1), VCAM1 (gene 7412); assay: BSK_LPS_VCAM1: BioMAP Diversity Plus: LPS Assay for Vascular cell adhesion molecule 1 (VCAM1) Biomarker Activity (AID 2283086); conditions: primary human HUVEC with PBMC; actives raise or lower the signal
Summary of the method: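 Human umbilical vein endothelial cells co-cultured with peripheral blood mononuclear cells under LPS stimulation were exposed to test chemical for 24 h. VCAM-1 levels were then measured by ELISA, with bidirectional curve fitting relative to DMSO as negative control and baseline.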

CD38, CD38 (gene 952) = assay: BSK_SAg_CD38: BioMAP Diversity Plus: SAg Assay for CD38 Biomarker Activity (AID 2283087); conditions: primary human HUVEC with PBMC; actives raise or lower the signal
Summary of the method: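 Fluorescence ELISA of cell-surface CD38 served as the read-out, with either increase or decrease fitted against DMSO controls. Cells were a human umbilical vein endothelium plus PBMC co-culture under SEB/TSST-1 stimulation, measured 24 h after dosing.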

CD40, CD40 (gene 958) = assay: BSK_SAg_CD40: BioMAP Diversity Plus: SAg Assay for CD40 Biomarker Activity (AID 2283088); conditions: primary human HUVEC with PBMC; actives raise or lower the signal
Summary of the method: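 Compounds were dosed onto a human primary endothelial–PBMC co-culture, and after 24 h CD40 was quantified by ELISA using a fluorescence signal. Activity in either direction was fitted relative to DMSO.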

CD69, CD69 (gene 969) = assay: BSK_SAg_CD69: BioMAP Diversity Plus: SAg Assay for CD69 Biomarker Activity (AID 2283089); conditions: primary human HUVEC with PBMC; actives raise or lower the signal;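 for AC50: cell surface CD69 protein quantified by ELISA with fluorescence detection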
Summary of the method: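 Values derive from bidirectional fitting relative to DMSO vehicle. Cells: umbilical vein endothelium plus peripheral blood mononuclear cells, treated 24 h before fluorescent ELISA for CD69.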

[8] = read-out: Monocyte Chemoattractant Protein-1 (MCP1), CCL2 (gene 6347); assay: BSK_SAg_MCP1: BioMAP Diversity Plus: SAg Assay for Monocyte Chemoattractant Protein-1 (MCP1) Biomarker Activity (AID 2283090); conditions: primary human HUVEC with PBMC; actives raise or lower the signal
Summary of the method: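 MCP-1 levels in the endothelial–PBMC SAg co-culture were quantified by ELISA at 24 h post-dosing; both increases and decreases versus DMSO scored. Cytotoxicity monitored by SRB total protein in parallel cultures.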

[9] = read-out: Monokine induced gamma interferon (MIG), CXCL9 (gene 4283); assay: BSK_SAg_MIG: BioMAP Diversity Plus: SAg Assay for Monokine induced gamma interferon (MIG) Biomarker Activity (AID 2283092); conditions: primary human HUVEC with PBMC; actives raise or lower the signal
Summary of the method: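 Values reflect bidirectional fitting of ELISA-measured MIG against DMSO vehicle, taken 24 h after dosing of a co-culture of human umbilical vein endothelial cells and peripheral blood mononuclear cells.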

[10] = read-out: Interleukin-8 (IL8), CXCL8 (gene 3576); assay: BSK_SAg_IL8: BioMAP Diversity Plus: SAg Assay for Interleukin-8 (IL8) Biomarker Activity (AID 2283094); conditions: primary human HUVEC with PBMC; actives raise or lower the signal
Summary of the method: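 Human umbilical vein endothelial cells co-cultured with peripheral blood mononuclear cells; IL-8 measured by ELISA 24 h after chemical dosing. Bidirectional concentration-response fitting used DMSO as negative control and activity baseline.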

[11] = BSK_SAg_Proliferation: Cell Proliferation Assessment in the BioMAP Diversity Plus: SAg Assay (AID 2283095); conditions: primary human HUVEC with PBMC;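 note: relative cell number as total protein by SRB absorbance in sub-confluent culture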
Summary of the method: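 Human umbilical vein endothelial cells co-cultured with peripheral blood mononuclear cells; total protein measured by sulforhodamine B staining (0.1% SRB after 10% TCA fixation), absorbance at 560 nm, at 96 h. Bidirectional fit against DMSO baseline.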

[12] = BSK_SAg_SRB: Viability Assessment in the BioMAP Diversity Plus: SAg Assay (AID 2283096); conditions: primary human HUVEC with PBMC;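 note: cells read one day after compound addition; hits may be either gain or loss of signal compared with DMSO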
Summary of the method: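 Endothelial/PBMC primary human co-culture; compound 24 h; fix 10% TCA, stain 0.1% SRB, A560; protein content as cytotoxicity proxy; bidirectional curve fit, DMSO = baseline.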

[13] = BSK_SAg_PBMCCytotoxicity: PBMC Cytotoxicity Assessment in the BioMAP Diversity Plus: SAg Assay (AID 2283093); conditions: primary human HUVEC with PBMC;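 note: PBMC viability measured as Alamar Blue reduction fluorescence at 546/580 nm; fitted both ways against DMSO so a hit may be loss or gain of signal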;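 for AC50: PBMC superantigen activated with SEB plus TSST-1 one hour after compound addition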
Summary of the method: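 Human umbilical vein endothelial cells co-cultured with PBMC; PBMC (75,000/well) pre-treated with compound 1 h, then activated with SEB and TSST-1 (20 ng/mL final each) for 90 h. Alamar Blue added 6 h, fluorescence 546/580 nm; bidirectional fit versus DMSO.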

[14] = target: human CYP2A6, CYP2A6 (gene 1548) (UniProt P11509); assay: NVS_ADME_hCYP2A6: NovaScreen (NVS) CYP450-related Enzyme Activity (ADME) Assay for human CYP2A6 (AID 2283099; active = hit-call score of the fitted dose curve at least 0.9, where 1 is the maximum)
Sequence of human CYP2A6, CYP2A6 (gene 1548) (P11509 whole entry, looked up): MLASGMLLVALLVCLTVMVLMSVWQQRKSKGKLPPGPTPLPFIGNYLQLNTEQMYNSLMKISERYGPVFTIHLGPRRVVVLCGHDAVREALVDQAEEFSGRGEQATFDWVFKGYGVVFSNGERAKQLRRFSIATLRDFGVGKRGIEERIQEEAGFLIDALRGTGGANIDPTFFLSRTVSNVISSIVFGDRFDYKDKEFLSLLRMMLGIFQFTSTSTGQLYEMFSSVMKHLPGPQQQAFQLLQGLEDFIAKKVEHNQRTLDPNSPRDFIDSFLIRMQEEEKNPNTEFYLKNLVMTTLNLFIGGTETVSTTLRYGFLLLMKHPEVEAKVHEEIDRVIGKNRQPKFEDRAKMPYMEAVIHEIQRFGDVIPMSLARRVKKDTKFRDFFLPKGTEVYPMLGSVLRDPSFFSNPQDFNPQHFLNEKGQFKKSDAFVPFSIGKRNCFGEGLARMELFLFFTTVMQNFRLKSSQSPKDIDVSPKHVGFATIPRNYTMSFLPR
Summary of the method: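 Fluorescent substrate turnover by recombinant CYP2A6 (insect cell source), 0.5 h read. Screen: 10 uM, duplicate; threshold hits (e.g. 30% inhibition) → singleton concentration-response, top 20 uM. Positive and negative controls on every plate.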

[15] = read-out: E-selectin (Homo sapiens) (UniProt P16581); assay: BSK_SAg_Eselectin: BioMAP Diversity Plus: SAg Assay for Eselectin Biomarker Activity (AID 2283091); conditions: primary human HUVEC with PBMC; actives raise or lower the signal
Summary of the method: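 Co-culture: HUVEC + PBMC. Dose compound; 24 h. ELISA for E-selectin. Bidirectional fit vs DMSO.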

Measured: AC50

Sequence of Tumor necrosis factor (Homo sapiens) (P01375 whole entry, looked up): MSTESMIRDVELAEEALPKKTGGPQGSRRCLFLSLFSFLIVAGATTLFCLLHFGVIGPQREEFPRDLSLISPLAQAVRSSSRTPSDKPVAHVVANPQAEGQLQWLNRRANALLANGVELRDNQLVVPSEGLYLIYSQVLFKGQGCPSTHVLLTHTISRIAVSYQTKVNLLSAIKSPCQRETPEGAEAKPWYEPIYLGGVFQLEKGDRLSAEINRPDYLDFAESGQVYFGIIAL
Sequence of E-selectin (Homo sapiens) (P16581 whole entry, looked up): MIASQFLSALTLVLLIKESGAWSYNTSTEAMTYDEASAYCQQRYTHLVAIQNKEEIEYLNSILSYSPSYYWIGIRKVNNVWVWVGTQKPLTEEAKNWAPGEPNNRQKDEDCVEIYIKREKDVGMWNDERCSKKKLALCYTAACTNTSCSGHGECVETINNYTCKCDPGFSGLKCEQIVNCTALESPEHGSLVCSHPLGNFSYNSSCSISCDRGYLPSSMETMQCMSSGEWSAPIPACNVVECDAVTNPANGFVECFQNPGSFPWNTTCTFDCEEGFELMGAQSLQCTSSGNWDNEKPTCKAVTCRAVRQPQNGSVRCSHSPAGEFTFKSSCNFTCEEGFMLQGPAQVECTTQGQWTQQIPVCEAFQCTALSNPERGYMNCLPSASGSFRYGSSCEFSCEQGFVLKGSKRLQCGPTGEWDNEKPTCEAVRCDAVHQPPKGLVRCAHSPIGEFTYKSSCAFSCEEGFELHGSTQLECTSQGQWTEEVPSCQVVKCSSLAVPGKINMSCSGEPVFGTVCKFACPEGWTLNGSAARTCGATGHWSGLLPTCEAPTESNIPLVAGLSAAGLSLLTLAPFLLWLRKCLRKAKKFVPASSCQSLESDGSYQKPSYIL

COc1ccc2c(c1)c(CC(=O)O)c(C)n2C(=O)c1ccc(Cl)cc1
active: [3] 0.148 µM
not listed: [13] | [14] | [15]
inactive: all other assays above

COc1ccc(C)cc1N
not listed: [13] | [14] | [15]
inactive: all other assays above

C1CCC(SSC2CCCCC2)CC1
active: [2] 20 µM | [6] 32.5 µM | [7] 20 µM | CD38, CD38 (gene 952) 20 µM | CD40, CD40 (gene 958) 27 µM | CD69, CD69 (gene 969) 20 µM | [13] 16.1 µM | [11] 15 µM
not listed: [14] | [15]
inactive: all other assays above

C[C@]12C=CC(=O)C=C1CC[C@@H]1[C@@H]2C(=O)C[C@@]2(C)[C@H]1CC[C@]2(O)C(=O)CO
not listed: [13] | [14] | [15]
inactive: all other assays above

COc1cc(S(=O)(=O)O)c(C)cc1N=Nc1c(O)ccc2cc(S(=O)(=O)O)ccc12
not listed: [13] | [14] | [15]
inactive: all other assays above

O=C(OCCCCCOC(=O)c1ccccc1)c1ccccc1
active: [6] 12.7 µM
not listed: [13] | [14] | [15]
inactive: all other assays above

CCCCCCCCCCCCCO
active: [7] 34.7 µM | CD38, CD38 (gene 952) 31.1 µM | CD40, CD40 (gene 958) 29.8 µM | [8] 31.5 µM | [10] 38 µM | [12] 37.5 µM
not listed: [13] | [14] | [15]
inactive: all other assays above

O=c1c(O)c(-c2ccc(O)c(O)c2)oc2cc(O)cc(O)c12
active: [3] 32.8 µM | CD38, CD38 (gene 952) 29.9 µM | CD40, CD40 (gene 958) 36 µM | [13] 13 µM | [11] 28.6 µM | [12] 31 µM
not listed: [14] | [15]
inactive: all other assays above

CC(=O)OCCOCCOCCOC(C)=O
not listed: [13] | [14] | [15]
inactive: all other assays above

CC1(C)NC(=O)NC1=O
not listed: [14] | [15]
inactive: all other assays above

Nc1ccc2c(c1)C(=O)c1ccccc1C2=O
active: [3] 3.36 µM | [6] 5.74 µM
not listed: [15]
inactive: all other assays above

Cc1ccc(C(C)C)c(O)c1
active: [3] 8.88 µM
not listed: [14] | [15]
inactive: all other assays above

COc1cc(C=O)ccc1O
not listed: [14] | [15]
inactive: all other assays above

CCCCCCCCCCCCCCCC
not listed: [13] | [14] | [15]
inactive: all other assays above

CCCCCCCCCCCCCCCCCC(=O)O
active: [1] 20 µM | [6] 4.09 µM | CD40, CD40 (gene 958) 25.8 µM | [11] 24.1 µM
not listed: [13] | [14] | [15]
inactive: all other assays above

CC(C)c1ccc(C(=O)N=C(N)N)cc1S(C)(=O)=O
not listed: [14] | [15]
inactive: all other assays above

CN1CCN(Cc2cc(-c3ccc4[nH]c(=O)oc4c3)co2)[C@@H](c2ccc(F)cc2)C1
active: [2] 22.5 µM | CD38, CD38 (gene 952) 31.5 µM | CD40, CD40 (gene 958) 26.8 µM | CD69, CD69 (gene 969) 17.6 µM | [8] 11.5 µM | [15] 11.2 µM | [13] 28.1 µM | [10] 9.71 µM | [11] 30.7 µM
inactive: [1] | [3] | [4] | [5] | [6] | [9] | [12]

Cc1cccc(Nc2cc(Cl)nc(SCC(=O)O)n2)c1C
not listed: [14] | [15]
inactive: all other assays above

CC(C)(C)c1cc(O)c(C(C)(C)C)cc1O
active: [3] 9.44 µM | [6] 1.43 µM | [7] 8.05 µM | CD40, CD40 (gene 958) 11.7 µM | CD69, CD69 (gene 969) 5.55 µM | [8] 5.94 µM | [11] 27.8 µM
not listed: [13] | [14] | [15]
inactive: all other assays above

CCc1c(C(=O)NN2CCCCC2)nn(-c2ccc(Cl)cc2Cl)c1-c1ccc(Br)cc1
active: [1] 10.4 µM | [2] 8.8 µM | [3] 15.3 µM | [4] 20 µM | [7] 6.19 µM | CD38, CD38 (gene 952) 11.5 µM | CD40, CD40 (gene 958) 12.2 µM | CD69, CD69 (gene 969) 10.3 µM | [8] 8.24 µM | [9] 9.99 µM | [13] 11.8 µM | [10] 7.03 µM | [11] 7.06 µM | [12] 8.32 µM
inactive: [5] | [6]

Cc1cccc([N+](=O)[O-])c1C
not listed: [14] | [15]
inactive: all other assays above

Cc1cc(=O)[nH]c(=S)[nH]1
not listed: [13] | [14] | [15]
inactive: all other assays above

CCCCCCC(=O)OCC
not listed: [13] | [14] | [15]
inactive: all other assays above
